hgDAF12 agonist – H. glycines DAF-12 receptor agonists, primary screen, cell-based, luminescence, HEK293, GAL4 fusion, UAS-luciferase; Nuclear hormone receptor DAF-12 (Heterodera glycines), GAL4 fusion; HEK293 GAL4-hgDAF12 UAS-luciferase reporter, agonist luminescence; normalized to butyrate control; activation, % at 6.8 µM; hit rate 1.8% among 370,000;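 active means activation above a cutoff set at the mean of all screened compounds plus 3 SD, cut at about 10% in these data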;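 further: 0% = DMSO wells and 100% = sodium butyrate wells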
DAX1 inh-1 – DAX1 (NR0B1) inhibitors on StAR promoter, primary screen, cell-based, luminescence, SF-1 (NR5A1), full-length DAX-1 | HEK293T StAR-luciferase reporter, SF-1/DAX-1 repression relief | inhibition, % at 6.8 µM | hit rate 1.1% among 370,000;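 active means inhibition above the mean over all tested compounds plus 3 SD, cut at about 3.6% in these data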;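 further: 0% = DAX-1 cells with DMSO and 100% = cells lacking DAX-1 with DMSO; higher inhibition means more luminescence from relief of DAX-1 repression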
hcDAF12 agonist – H. contortus DAF-12 nuclear receptor activators, primary screen, cell-based, luminescence, HEK293, lit1-tk-luc reporter | HEK293 hcDAF-12 lit1-tk-luc reporter; 0% DMSO, 100% Δ7-dafachronic acid | activation, % at 6.8 µM | hit rate 1.4% among 370,000 | AID 652067, 2013;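 active means activation above the mean of all tested compounds plus 3 SD, cut at about 5.5% in these data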;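 further: 100% = response to 3 µM Δ7-dafachronic acid high control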
ssDAF-12 act – S. stercoralis DAF-12 nuclear receptor activators, primary screen, cell-based, luminescence, HEK293, GRIP1 co-expression, lit1-tk-luc. hit rate 1% among 370,000. HEK293 ssDAF-12/GRIP1 lit1-tk-luc reporter; % of 3 µM dafachronic acid response. activation, % at 6.8 µM. Nuclear hormone receptor DAF-12 (Strongyloides stercoralis);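 active means activation above the mean over all tested compounds plus 3 SD, cut at about 0.9% in these data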;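 further: 0% = DMSO-only wells and 100% = 3 µM delta7-dafachronic acid wells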
DAX1 inh-2 – DAX1 (NR0B1) inhibitors, primary screen, cell-based, HEK293, Gal4-DAX1, luciferase luminescence. AID 504766, 2011. inhibition, % at 6.75 µM. hit rate 0.99% among 340,000. Nuclear receptor subfamily 0 group B member 1 (Homo sapiens), P51843. HEK293 Gal4-DAX1 luciferase reporter;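 active means inhibition above the mean over all tested compounds plus 3 SD, cut at about 4.2% in these data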;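 further: 0% = DAX1-transfected cells with DMSO and 100% = empty-vector control cells with DMSO; inhibition shows as a rise in luminescence from relieved DAX1 repression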
Target sequence (P51843 207-470 limits assumed): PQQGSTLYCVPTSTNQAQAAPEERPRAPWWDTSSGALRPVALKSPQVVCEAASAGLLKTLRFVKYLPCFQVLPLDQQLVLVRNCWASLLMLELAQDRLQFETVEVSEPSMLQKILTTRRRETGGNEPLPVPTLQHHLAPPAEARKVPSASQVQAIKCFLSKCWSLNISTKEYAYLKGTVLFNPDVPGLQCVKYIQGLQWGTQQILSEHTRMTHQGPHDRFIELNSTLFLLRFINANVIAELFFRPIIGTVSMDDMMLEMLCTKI
An asterisk follows results filed as active; . = no result given. Most compounds without a hit are left out; they make up all but 4.1% or so of the library.

SMILES	hgDAF12 agonist	DAX1 inh-1	hcDAF12 agonist	ssDAF-12 act	DAX1 inh-2
COc1ccc(NC(=O)Nc2ccc3c(c2)OCO3)c(C)c1	9	4.4*	1	-1	1
C/C(=N/NC(=O)Cc1cccs1)c1cccc([N+](=O)[O-])c1	0	-1	-1	-1	.
CC(O)/C=C/c1ccc2ccccc2n1 (centres undefined)	4	0	3	-1	-1
Cc1ccc(CCNC(=O)C2CCC(=O)N(Cc3ccccc3F)C2)o1 (centres undefined)	10	4.1*	4	0	0
C/C(=N\NC(=O)c1nnn(-c2nonc2N)c1CN1CCc2ccccc21)c1ccccc1O	0	0	5.6*	-1	0
O=C(NC(Cc1c[nH]c2ccccc12)C(=O)OCC(=O)c1cccc2ccccc12)c1cccs1 (centres undefined)	3	0	6.1*	-1	1
Cc1ccc(C(=O)Nc2ncc(Cc3ccc(F)cc3)s2)o1	7	4.2*	5	0	2
Cc1ccc(/C=N/Nc2ncnc3nc[nH]c23)cc1	9	1	-1	-1	5.6*
O=C1NC[C@@H](c2ccccc2)OC(=O)[C@@H](Cc2ccc(F)cc2)CC/C=C/C[C@@H]1CC(=O)N(CCO)Cc1ccccc1	-3	0	-3	-1	0
Nc1ccccc1SCC(=O)Nc1ccc2c(c1)OCO2	5	4.2*	1	0	0
CCOC(=O)c1sc2nc3c(cc2c1N)C(=O)CC(C)(C)C3	1	1	-2	-1	4.4*
O=C1c2ccccc2C(=O)N1c1ccccc1	1	0	-2	-2	5.2*
O=C1CC(N2CCN(S(=O)(=O)c3ccccc3F)CC2)C(=O)N1c1ccc(F)cc1F (centres undefined)	-2	-1	-1	-2	0
COc1cccc(C(=O)NCC(=O)OCC(=O)NC2CCCCC2)c1	-1	0	0	1.3*	1
Cc1c(C(=O)Nc2nc3ccccc3[nH]2)cccc1[N+](=O)[O-]	8	2	5	1.5*	2
Cc1nc(Cl)sc1C(=O)Nc1ccc(F)cc1	-1	0	0	0	1
CSc1nnc(-c2ccccc2Cl)o1	1	0	-1	-1	4
C[C@@H](NC(=O)[C@@H]1Cc2ccccc2CN1)C(=O)Nc1ccc2c(c1)OCO2	3	1	-1	-1	5.2*
CC(=O)Nc1cc(-c2cccc(CO)c2)cn2c(-c3ccc(F)cc3)cnc12	0	-1	0	-1	.
CC(=O)N1CCN(c2ccc(NC(=O)c3ccco3)cc2)CC1	9	1	5	1.9*	2
COc1ccc(S(=O)(=O)N(C)C[C@H]2Oc3ccc(NC(=O)c4ccncc4)cc3C(=O)N([C@H](C)CO)C[C@@H]2C)cc1	-1	1	-1	2.6*	-1
O=C(Nc1ccccc1C(=O)Nc1ccccc1)c1ccccc1F	0	0	0	-1	0
CCCNC(=O)c1csc(Nc2cccc3ccccc23)n1	1	0	1	-1	-2
CCn1c(=O)c2cc(C(=O)Nc3ccc(OC)cc3OC)sc2c2ccccc21	0	0	-1	-1	4.2*
CCc1ccc(N2C(=O)CC(Cn3nc(C)cc3C)C2=O)cc1 (centres undefined)	0	0	0	-1	5.1*
SMILES	hgDAF12 agonist	DAX1 inh-1	hcDAF12 agonist	ssDAF-12 act	DAX1 inh-2
Cn1c(=O)c2nc(-c3ccc(Cl)cc3Cl)oc2c2ccccc21	-2	0	-2	-2	0
O=C(Nc1cccc(-c2nnc(-c3ccccc3)o2)c1)C1CC1	4	0	-3	-2	-1
COc1ccc(C2CC(=O)C(c3cccc(F)c3)=CN2Cc2ccccc2)cc1 (centres undefined)	1	-1	-2	-1	.
Cc1ccc(N(CC(=O)NCC2CCCO2)C(=O)Cn2nnc(-c3cccs3)n2)cc1 (centres undefined)	12*	3	5.6*	1.1*	-1
COc1ccc(OCCC(=O)OCC(=O)NC(=O)NC2CCCCC2)cc1	3	-1	1	-1	-1
CC(C)c1ccc(NC(=S)N2CCN(C)CC2)cc1	2	1	-1	0	1
Cc1cc(C)c(C#N)c(SCc2ccccc2[N+](=O)[O-])n1	0	-1	1	-1	-1
O=C(CSc1cccs1)Nc1ccc(Cl)cc1	4	0	2	-1	4.9*
COc1cccc2c1[C@H](/C=C/c1ccccc1)[C@@H]([C@H](O)CO)OC2	-2	-1	-1	-1	.
COc1cccc(/C=N/n2c(C)nc3ccccc3c2=O)c1O	1	1	0	-1	5.5*
COc1cccc(C(=O)Oc2ccccc2/C=C\C(=O)c2cc3ccccc3o2)c1	10	0	6.5*	1.6*	-1
CCNS(=O)(=O)c1ccc2c(c1)NCC2	-3	0	-2	1.7*	0
CCn1ccc(C(=O)Nc2ccc(Cl)cn2)n1	9	4.2*	2	-1	2
CCn1cc(C(=O)NNC(=O)c2ccc(Cl)cc2)c(=O)c2ccc(C)nc21	.	.	.	.	1
Oc1ccc(-c2nc3ccccn3c2NCc2ccco2)cc1	6	0	0	0	4.3*
CCCc1ccc(-c2cc(C(=O)NN3CCOCC3)c3ccccc3n2)cc1	3	0	1	-1	0
Cc1cccc(/C=c2\s/c(=C\C(=O)C(C)(C)C)[nH]c2=O)c1	1	0	1	-2	1
Cc1occc1C(=O)N/N=C/c1ccc(Br)s1	8	2	1	0	2
COc1c(-c2ccc(O)cc2)oc2cc(O)cc(O)c2c1=O	-1	1	-1	-1	3
O=C(N/N=C/c1ccc2ncccc2c1)c1ccco1	8	4.2*	5	1	-2
COc1cccc(C(=O)Nc2cccc(-c3ccc(N4CCOCC4)nn3)c2)c1	5	4.0*	0	-1	1
C/C(=N/NC(=O)c1ccco1)c1cccc(NC(=O)c2ccc(C)o2)c1	13*	1	2	-1	1
Cc1cccc(N2C(=O)c3cccc(Oc4ccc(Cl)cc4)c3C2=O)c1	4	0	-2	-1	5.2*
COc1ccc(NC(=O)C(C2CC2)n2c(=O)c(-c3ccccc3)nc3ccccc32)cc1 (centres undefined)	0	-2	-1	-1	.
Cn1cncc1C(=O)c1ccccc1	0	-1	2	1.1*	2
O=C(c1cc([N+](=O)[O-])[nH]n1)N1CCSCC1	1	2	0	-2	5.4*
